The source of these data is publication PMC5540273 (PLoS ONE, 2017).

Common to all, as to conditions: concentration: 1 μM,replicates: in singlicate; n = 1
The test system of test [1] is RPS6KA4(Kin.Dom.1-N-terminal).
In test [2] the test system is RPS6KA4(Kin.Dom.2-C-terminal).
Test [3] deals with RPS6KA5(Kin.Dom.1-N-terminal).
Test [4] has as its system RPS6KA5(Kin.Dom.2-C-terminal).
Test [5] relates to T1, RSK1(Kin.Dom.1-N-terminal).
T1 construct: gene RPS6KA1

Test [6] concerns T2, RSK1(Kin.Dom.2-C-terminal).
T2 construct: gene RPS6KA1

The subject of test [7] is T3, RSK2(Kin.Dom.1-N-terminal).
T3 construct: gene RPS6KA3

In test [8] the test system is T4, RSK2(Kin.Dom.2-C-terminal).
T4 construct: gene RPS6KA3

Test [9] relates to T5, RSK3(Kin.Dom.1-N-terminal).
T5 construct: gene RPS6KA2

The subject of test [10] is T6, RSK3(Kin.Dom.2-C-terminal).
T6 construct: gene RPS6KA2
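Note: KINOMEscan kinase panel screen.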

With `COc1ccc(Nc2nccc(N3CCC(NC(=O)c4cccc(C#N)c4)C3)n2)cc1` (centres unmarked) [GSK1379730], the “%Inh” value in [1] is 15%; in test [2] it was 0%; in test [3], 5%; in [4] it was 0%; in test [5], 0%; in test [6], 0%. Moreover, the “%Inh” value in test [7] worked out at 0%; in test [8] it was 18%; in [9], 0%; in [10], 2%.
With `O=C(NOCC1CC1)c1cc(Br)c(F)c(F)c1Nc1ccc(I)cc1Cl`, the “%Inh” value in test [1] was determined as 0%; in test [2], 0%; in test [3] it was 0%; in [4], 9%; in test [5], 0%; in test [6] it was 38%. Also, the “%Inh” value in test [7] is recorded as 9%; in test [8] it was 0%; in test [9] it was 1%; in test [10], 33%.
In the case of `CNC(=O)c1ccccc1Nc1nc(Nc2cccc(CS(C)(=O)=O)c2)ncc1C.O=CO` [GSK1520489], the “%Inh” value in test [1] was 95.7%; in test [2], 0%; in test [3], 43%; in [4], 0%; in [5] it was 96.5%; in test [6], 43%. The “%Inh” value came to 99.9% in test [7], 12% in test [8], 99% in [9] and 0% in [10].
For `Cc1ccn2nc(-c3ccc(F)cc3)c(-c3ccncc3)c2c1.Cl` [GW457859], the “%Inh” value amounted to 0% in test [1]; 0% in test [2]; 44% in test [3]; 27% in test [4]; 0% in test [5]; 44% in test [6]. Also, the “%Inh” value in test [7] was found to be 0%; in test [8] it was 0%; in test [9], 0%; in [10], 24%.
For the compound `Cn1ccc2ncnc(Oc3ccc(NC(=O)Nc4cncc(C(F)(F)F)c4)c(Cl)c3)c21`, the “%Inh” value in test [1] came out at 0%; in [2], 0%; in test [3], 83%; in test [4], 6%; in [5], 0%; in [6], 0%. In addition, the “%Inh” value in [7] worked out at 0%; in [8], 0%; in test [9] it was 9%; in [10], 0%.
With `C[C@@H](Oc1cc(-n2cnc3cc(-c4cnn(C)c4)ccc32)sc1C(N)=O)c1ccccc1Cl` [GSK580432], the “%Inh” value in test [1] was 82%; in test [2] it was 0%; in test [3], 5%; in test [4] it was 6%; in test [5], 45%; in test [6], 0%. Moreover, the “%Inh” value in test [7] is recorded as 60%; in test [8] it was 2%; in test [9] it was 77%; in test [10], 0%.
Turning to `C[C@@H](Oc1cc(-n2cnc3ccc(-c4ccncc4)cc32)sc1C(N)=O)c1ccccc1Cl` [GSK483724], the “%Inh” value in [1] was found to be 20%; in test [2], 0%; in test [3], 25%; in test [4], 5%; in [5] it was 40%; in test [6], 0%. The “%Inh” value in test [7] is given as 34%; in [8], 0%; in [9] it was 39%; in [10], 0%.
On to `CC(C(=O)NC1CCN(c2ccnc(Nc3ccc(F)cc3)n2)C1)c1ccc(Cl)cc1` (centres unmarked) [GSK1379713], for which the “%Inh” value is reported as 6% in test [1]; 5% in [2]; 0% in test [3]; 0% in test [4]; 0% in [5]; 0% in test [6]. Also, the “%Inh” value in test [7] was found to be 0%; in test [8], 17%; in [9], 0%; in [10], 0%.
On to `Cc1n[nH]c2cc(Nc3ccnc(Nc4cccc(CN5CCOCC5)c4)n3)ccc12` [GW682569], for which the “%Inh” value in test [1] is 0%; in test [2], 0%; in test [3], 0%; in [4], 21%; in test [5] it was 3%; in test [6] it was 28%. Besides, the “%Inh” value in test [7] came to 22%; in test [8], 20%; in test [9] it was 0%; in test [10] it was 0%.
`O=C(Nc1ccc(Oc2ccc3nc(NC(=O)C4CC4)cn3n2)c(F)c1)c1cccn(-c2ccccc2)c1=O`: the “%Inh” value is on record as 50% in [1]; 0% in test [2]; 0% in test [3]; 9% in test [4]; 0% in test [5]; 0% in test [6]. The “%Inh” value in test [7] is 0%; in test [8], 28%; in [9] it was 0%; in test [10], 0%.
As for `CC(C)S(=O)(=O)N1CCN(Cc2ccc3c(c2)nc(NC(=O)c2ccsc2)n3C[C@H](O)c2ccccc2)CC1` [GW635815], the “%Inh” value in [1] turned out to be 29%; in test [2], 0%; in test [3], 12%; in test [4], 0%; in [5], 96.1%; in [6], 0%. In addition, the “%Inh” value in test [7] is on record as 91.8%; in test [8] it was 6%; in test [9], 93.5%; in [10] it was 24%.
Turning to `CS(=O)c1ccc(-c2coc3ccc(-c4n[nH]c(=O)o4)cc23)cc1` (centres unmarked), the “%Inh” value in [1] is 26%; in test [2], 85%; in [3], 13%; in [4] it was 14%; in test [5], 0%; in test [6], 36%. Also, the “%Inh” value in [7] was determined as 13%; in [8], 0%; in test [9], 9%; in test [10], 28%.
For `C[C@@H]1CNc2c(sc3ccc4nc(-c5ccc(O)cc5)ccc4c23)C(=O)N1`, the “%Inh” value in test [1] amounted to 6%; in test [2], 98.8%; in test [3] it was 2%; in [4], 17%; in [5], 6%; in test [6], 12%. The “%Inh” value in test [7] worked out at 58%; in [8] it was 70%; in [9] it was 12%; in test [10], 47%.
As for `C[C@@H]1CCN(C(=O)N2CCCC2)C[C@@H]1N(C)c1ncnc2[nH]ccc12`, the “%Inh” value came out at 0% in test [1]; 2% in test [2]; 0% in test [3]; 0% in [4]; 0% in test [5]; 14% in [6]. Besides, the “%Inh” value in test [7] was 10%; in test [8], 0%; in test [9] it was 0%; in test [10] it was 22%.
Consider `Cn1ccc2ncnc(Oc3ccc(NC(=O)Nc4ccnc(C(F)(F)F)c4)c(Cl)c3)c21`, for which the “%Inh” value in [1] worked out at 0%; in test [2], 7%; in test [3], 3%; in [4], 7%; in [5], 0%; in test [6], 9%. Besides, the “%Inh” value was 0% in [7], 35% in test [8], 0% in test [9] and 1% in test [10].
`COc1cc(Nc2nccc(N3CCC(NC(=O)c4cccc(C#N)c4)C3)n2)cc(OC)c1OC` (centres unmarked) [GSK1379751]: the “%Inh” value is recorded as 0% in [1]; 0% in [2]; 0% in test [3]; 34% in test [4]; 17% in test [5]; 0% in [6]. The “%Inh” value was 0% in test [7], 0% in test [8], 4% in test [9] and 0% in test [10].
For `OCCn1cc(-c2cnc3nnn(Cc4ccc5ncccc5c4)c3n2)cn1`, the “%Inh” value came to 1% in [1]; 0% in test [2]; 0% in [3]; 2% in test [4]; 9% in test [5]; 0% in test [6]. The “%Inh” value in test [7], in [8], in test [9] and in [10] was 0% each time.
